# Compound activity from PubChem BioAssay.
# Most compounds without a hit are left out; they make up all but 2.2% or so of the library.
# LGR2 antag = blocks bursicon-induced cAMP signaling via Drosophila LGR2 | 0.35% of 380,000 active | inhibition, % at 9.99 µM | HEK293 LGR2, CRE-luciferase, bursicon-stimulated, 4 h | AID 720647;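 active = drop in luminescence signal, shown as inhibition above about 50% in the replicate tests, limit read from the data, passing the limit was not always enough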;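 also: agonist challenge used bursicon conditioned medium at about half maximal strength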
# HSP90 inh = inhibitors of HSP90 luciferase refolding in rabbit reticulocyte lysate. inhibition, % at 5.6 µM. 0.91% of 290,000 active. luciferase refolding luminescence, 3 h. AID 1789;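 active = inhibition above the screen-wide mean plus 3 SD, computed separately per campaign, cut at about 16% in these data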;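 also: 0% = DMSO wells and 100% = 60 µM geldanamycin wells; inhibitors lower the luminescence because luciferase stays unfolded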
# TROY signal inh = blocks TROY-dependent signaling in reporter cells; Q293 LMP1-TROYcd NF-kB luciferase reporter, 4 h; inhibition, % at 10 µM; 0.98% of 360,000 active;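 active = compounds whose plate-normalised and pattern-corrected inhibition of the luciferase reporter signal at the single screening dose is 50% or more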
# TWEAK-Fn14 inh = inhibitors of TWEAK-Fn14 interaction signaling; TWEAK-stimulated Fn14 reporter cells, luciferase luminescence, 8 h; inhibition, % at 10 µM; 2% of 360,000 active; in the data active = inhibition above about 50%
# * = called active by the depositor; . = no result shown; ! = not confirmed by another sample.
SMILES,LGR2 antag,HSP90 inh,TROY signal inh,TWEAK-Fn14 inh
CN(Cc1cccc(-c2cccnc2)c1)C(=O)Oc1ccc([N+](=O)[O-])cc1,29.3,.,55.7*,83.3*
CN(C)C(=O)Oc1cccc(-c2cn3cc(Cl)ccc3n2)c1,-25.3,5.5,-62.2,-7.6
O=C(Cc1cccnc1)N1CCCCN2[C@H](CO)[C@@H](c3ccc(C#CC4(O)CCCC4)cc3)[C@@H]2C1,-1.8,.,.,.
O=C(O)COc1ccc(Cl)cc1Cl,12.6,.,-1.9,-11.2
COc1ccc(CC2NCC(O)C2OC(C)=O)cc1 (centres undefined),.,.,87.6*,100.5*
COc1cc(/C=C(/C)[N+](=O)[O-])ccc1OCc1ccccc1Cl,.,1.0,56.5*,72.5*
CC[C@@H](O)C[C@H]1CCC[C@@]2(C[C@@H]3OC(=O)/C=C/[C@@](C)(O)[C@@H](O)[C@H](C)[C@@H](O)[C@H](OC4CCC(N(C)C)C(C)O4)[C@@H](O)[C@](C)(O)CCCCC/C=C/[C@@H]4CC(C)(C)O[C@@]4(O)C[C@H](O2)[C@H]3C)O1 (some centres undefined),.,.,48.1,60.5*
CCOC(=O)[C@]12Cc3cc(C)ccc3[C@H]1N(Cc1ccccc1)C(=O)c1ccccc12,27.1,.,-2.6,20.8
COC(=O)C1=Nc2ccccc2/C1=C\c1c(O)n(-c2ccc(Br)cc2)c(=O)[nH]c1=O,.,-0.4,-2.4,58.6*
COC(=O)C1=C(c2ccc(OCc3ccccc3)cc2)C[C@@H]2CC[C@H]1N2C,0.5,.,56.9*,31.4
CCCC#Cc1ccc([C@H]2[C@@H](CO)N3CCCCN(C(=O)Cc4ccccn4)C[C@@H]23)cc1,-8.7,.,.,.
O=C(O)[C@@H]1[C@@H](CO)[C@@H]2Cn3c(ccc(-c4ccccc4)c3=O)[C@H]1N2CC1CCCCC1,0.9,.,.,.
CC(C)n1c(O)c(C2c3cc(Cl)ccc3Oc3[nH]c(=O)n(C(C)C)c(=O)c32)c(=O)[nH]c1=O (centres undefined),.,6.8,20.1,100.1*
O=C(C1CCCN(c2nnc(-n3cccc3)s2)C1)N1CCC2(CC1)OCCO2 (centres undefined),.,-1.3,.,74.4*
Cc1ccc(OC(=O)N(C)C[C@H]2OCc3ccccc3-c3c(n(C)c4ccccc34)C(=O)N([C@H](C)CO)C[C@@H]2C)cc1,18.9,.,.,.
Cc1cc(O)c2c(c1)C(=O)C13C(=C2O)C(=O)[C@H]2[C@@H](O)[C@@H]1[C@H]1[C@H](O)[C@@H]3C(=O)C3=C(O)c4c(O)cc(C)cc4C(=O)C312 (some centres undefined),.,.,7.5,71.7*
O=c1[nH]c(=O)n(-c2ccccc2)c(O)c1/C=C1/C(c2ccccc2)=Nc2ccccc21,5.9,-5.3,-34.7,38.4
CC(C)CC#Cc1ccc([C@@H]2[C@H](CO)N3CCCCN(C(=O)Cc4ccccn4)C[C@@H]23)cc1,12.8,.,.,.
COC(=O)C1=C(c2ccc(OCc3ccccc3)c(F)c2)C[C@@H]2CC[C@H]1N2C,14.5,.,52.3*,20.8
O=C(Cc1ccncc1)N1CCCCN2[C@H](CO)[C@@H](c3ccc(C#CC4(O)CCCC4)cc3)[C@@H]2C1,-12.4,.,.,.
CC12CC[C@H]3[C@@H](CCC4(O)C[C@H](O)CCC34/C=N/NC(=O)c3ccccc3F)C1(O)CCC2C1=CC(=O)OC1 (some centres undefined),-6.4,0.4,-12.8,95.4*
COC(=O)C12OCC34C(CC5C(C)=C(O)C(=O)CC5(C)C3C(O)C1O)OC(=O)C(OC(=O)/C=C(\C)C(C)C)C24 (centres undefined),101.1*,.,84.7*,94.8*
O=C(Cc1ccccc1)N1CC2(C1)[C@@H](c1ccccc1)[C@@H](CO)N2Cc1cccc(F)c1,3.7,.,.,.
CCOC(=O)[C@]12Cc3cc(C)ccc3[C@H]1N(C(C)C)C(=O)c1ccccc12,69.0*,.,18.0,-59.1
N#Cc1ncc(N=Cc2ccc(N(CCCl)CCCl)cc2)s1,-3.5,.,21.1,52.7*
SMILES,LGR2 antag,HSP90 inh,TROY signal inh,TWEAK-Fn14 inh
COc1ccc(-c2ccc([C@@H]3[C@H]4CN(C(=O)Cc5ccccc5)CCCCN4[C@H]3CO)cc2)cc1,-6.7,.,.,.
COC(=O)C1=C(c2ccccc2OCc2ccccc2)C[C@@H]2CC[C@H]1N2C,-6.7,.,-9.3,-13.7
O=Cc1cn(Cc2cccc([N+](=O)[O-])c2)c2ccccc12,87.4*,0.4,68.3*,27.9
OCC[N+]12CCC(CC1)C(C(O)(c1ccccc1)c1ccccc1)C2 (centres undefined),3.3,-1.6,54.4*,-19.6
CC12CN3CN(C1)CC(c1ccccc1)(C3)C2=O,.,3.8,.,87.9*
Cc1nc(-c2cccc(CN(C)C(=O)Oc3ccc([N+](=O)[O-])cc3)c2)no1,3.7,.,2.7,0.3
COc1ccc(-c2ccc([C@H]3[C@H]4CN(C(=O)Cc5ccccc5)CCCCN4[C@H]3CO)cc2)cc1,-12.6,.,.,.
C[CH2][Hg][S]c1ccccc1C(=O)O,95.6*,.,25.1,92.2*
NC(N)=N/N=C/c1cn(-c2ccccc2)nc1-c1cccs1,105.6*,-0.4,-34.9,12.8
O=C(C[N+]12CCC(CC1)C(C(O)(c1ccccc1)c1ccccc1)C2)c1ccc(Br)cc1 (centres undefined),4.9,3.5,-15.9,8.0
COC(=O)C1=Nc2ccccc2/C1=C\c1c(O)n(-c2ccc(OC)cc2)c(=O)[nH]c1=O,.,1.3,34.7,64.6*
COc1cc(OC)c(OC)cc1/C=C1\C(=O)NC(=O)N(Cc2ccccc2)C1=O,1.8,3.0,55.2*,7.9
C=C(C=O)CC1CC(O)[C@]2(C)OC3CC4OC5C[C@]6(C)O[C@]7(C)CCC8OC9C[C@]%10(C)OC%11C(C)=CC(=O)OC%11CC%10OC9C[C@@H](C)C8OC7CC6O[C@]5(C)CC5OC5C4OC3CC2O1 (some centres undefined),.,5.5,89.1*,108.5*
Cc1ccc2nc(N3CCC(C(=O)N4CCC5(CC4)OCCO5)CC3)sc2c1,.,0.8,-8.3,13.2
O=C(Cc1ccccc1)N1CCCCN2[C@H](C1)[C@@H](c1ccc(C#Cc3ccccc3)cc1)[C@@H]2CO,18.1,.,.,.
Cc1cccc(CN2CCCN(Cc3ccc(Cl)cc3)S2(=O)=O)c1,7.3,0.4,11.9,-9.8
CCCCCN1C(=O)c2ccccc2[C@@]2(C(=O)OCC)Cc3cc(OC)ccc3[C@@H]12,64.5*,.,23.7,35.1
O=C(c1ccc(CS(=O)(=O)c2ccc(Br)cc2)o1)N1CCC2(CC1)OCCO2,.,0.8,-16.1,8.9
COc1ccc(OC(=O)N(C)C[C@@H]2OCc3ccccc3-c3c(n(C)c4ccccc34)C(=O)N([C@@H](C)CO)C[C@H]2C)cc1,12.5,.,.,.
O=C(c1cc(C(=O)NCc2ccccc2)c(=O)n(Cc2ccccc2)c1)c1cc(Br)ccc1O,17.7,-6.1,23.7,51.1*
CCOC(=O)C(O)(c1ccc(NC(=S)NC(=O)c2ccc(Cl)cc2Cl)c(C)c1)C(F)(F)F (centres undefined),8.9,5.0,58.4*,71.6*
Cc1ccc(-n2c(O)c(/C=C/C=Nc3ccccc3)c(=O)[nH]c2=O)cc1,-9.9,3.0,-12.8,7.5
COC(=O)[C@H]1[C@H](CO)[C@H]2Cn3c(ccc(/C=C/c4ccccc4)c3=O)[C@@H]1N2C(=O)C1CCC1,4.8,.,.,.
